A short description of test [1]: ATG_CRE_CIS: Attagene CIS-FACTORIAL HepG2 Assay for human cAMP Responsive Element (CRE) binding protein 3 (AID 2282926). Particulars: HepG2 CRE cis-reporter, Attagene multiplexed mRNA; actives raise or lower the signal. The method, boiled down: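 Transfected HepG2 were treated for 24 hours, then RNA was extracted and reporter cDNA amplified with sequence-specific primers. Labelled fragments were separated by capillary electrophoresis, and the CRE signal was fitted bidirectionally with DMSO as baseline.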

Test [2] concerns the target CCAAT/enhancer-binding protein beta (Homo sapiens) (UniProt P17676). The test is described as follows: ATG_C_EBP_CIS: Attagene CIS-FACTORIAL HepG2 Assay for human CCAAT/Enhancer Binding Protein (C/EBP) beta (AID 2282927). Conditions: HepG2 Attagene cis-factorial transcription factor reporter; actives raise or lower the signal. The method, boiled down:
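RT-PCR/capillary electrophoresis fluorescence of reporter mRNA, 24 h post-dose, in HepG2 cells carrying transfected cis-promoter reporter units. Bidirectional curve fitting against DMSO baseline captures gain or loss of signal.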

A short description of test [3]: ATG_CMV_CIS: Attagene CIS-FACTORIAL HepG2 Assay for human CMV (Internal Marker) (AID 2282928).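 Further: endpoint acts as a background internal control marker rather than a target.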 Conditions: HepG2 CMV promoter reporter, transcription factor profiling; actives raise or lower the signal. In short, it runs like this:
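CMV internal-marker background readout in transiently transfected HepG2 cells bearing cis-regulated reporter units. Reporter mRNA is measured 24 h after dosing by RT-PCR and capillary electrophoresis, with bidirectional fitting against DMSO.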

Test [4] can be described thus: ATG_DR4_LXR_CIS: Attagene CIS-FACTORIAL HepG2 Assay for human Liver X Receptor (LXR), DR4 submotif (AID 2282929). Particulars: HepG2 Attagene DR4 cis-reporter, mRNA transcription; actives raise or lower the signal. The method, boiled down:
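Transiently transfected HepG2 liver cells; cis-regulated reporters; 24 h dosing. RT-PCR plus CE read-out of reporter mRNA. DMSO baseline, bidirectional curve fitting.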

Test [5] has as its target Aryl hydrocarbon receptor (Homo sapiens) (UniProt P35869). The test is described as follows: ATG_Ahr_CIS: Attagene CIS-FACTORIAL HepG2 Assay for human Aryl Hydrocarbon Receptor (Ahr) (AID 2282930). Conditions: HepG2 AhR cis-factorial reporter transcription; actives raise or lower the signal. In short, it runs like this: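 HepG2 cells transiently transfected with cis-element-driven multiplexed reporter transcription units; endogenous transcription factor activity measured as reporter mRNA 24 h after dosing. RT-PCR, 6-FAM labelling, HpaI digestion, capillary electrophoresis; bidirectional fitting versus DMSO baseline.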

The nature of test [6]: ATG_AP_1_CIS: Attagene CIS-FACTORIAL HepG2 Assay for human Activator Protein 1 (AP-1) (AID 2282931). Particulars: HepG2 Attagene cis-factorial AP-1 reporter mRNA; actives raise or lower the signal. In short, it runs like this: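 We transfected HepG2 cells transiently with a set of cis-regulated reporter transcription units, dosed them for 24 h, and quantified reporter mRNA via RT-PCR and capillary electrophoresis, scoring gain or loss of signal relative to DMSO.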

Test [7] in a line: ATG_AP_2_CIS: Attagene CIS-FACTORIAL HepG2 Assay for human Activator Protein 2 (AP-2) (AID 2282932). Conditions: HepG2 AP-2 cis-reporter, Attagene transcription factor profiling; actives raise or lower the signal. In short, it runs like this:
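HepG2 cells were transiently transfected with multiple cis-promoter reporter transcription units and dosed for 24 h. Reporter mRNA was measured by RT-PCR with capillary electrophoresis fluorescence; bidirectional fits relative to DMSO baseline.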

Test [8] is described as follows: ATG_BRE_CIS: Attagene CIS-FACTORIAL HepG2 Assay for human Bone Morphogenetic Protein (BMP) Response Element (BRE) (AID 2282933). Conditions: HepG2 BMP response element reporter, Attagene transcription factor profiling; actives raise or lower the signal. The method, boiled down: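 HepG2 cells transiently transfected with multiplexed cis-element reporter units were dosed with chemical for 24 h. Reporter mRNA was measured by RT-PCR with fluorescent labelling, HpaI digestion and capillary electrophoresis; bidirectional fitting relative to DMSO.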

The target of test [9] is Retinoic acid receptor alpha (Homo sapiens) (UniProt P10276). The test is described as follows: ATG_DR5_RAR_CIS: Attagene CIS-FACTORIAL HepG2 Assay for human Retinoic Acid Receptor Alpha (RARE), DR5 submotif (AID 2282934).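 On AC50: reporter responds to endogenous RAR alpha beta and gamma in HepG2 not RARA alone.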 Conditions: HepG2 Attagene cis-factorial RARE DR5 reporter, mRNA; actives raise or lower the signal. The method, boiled down:
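HepG2 cells transiently transfected with multiplexed reporter units under cis (DR5 RARE) promoters, so endogenous transcription factor activity is measured. After 24 h compound exposure, reporter mRNA is quantified by RT-PCR with fluorescent labelling and capillary electrophoresis; bidirectional fitting versus DMSO.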

Test [10] concerns the target Transcription factor E2F1 (Homo sapiens) (UniProt Q01094). Briefly: ATG_E2F_CIS: Attagene CIS-FACTORIAL HepG2 Assay for human E2F Transcription Factor 1 (AID 2282935). Conditions: HepG2 Attagene cis-reporter, E2F reporter RNA transcripts; actives raise or lower the signal. The method, boiled down:
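HepG2 cells transiently transfected with multiplexed cis-element reporter units, dosed for 24 h. Reporter mRNA measured by RT-PCR, 6-FAM primer-extension labeling, HpaI digestion and capillary electrophoresis; bidirectional fit versus DMSO baseline.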

Test [11] can be described thus: ATG_E_Box_CIS: Attagene CIS-FACTORIAL HepG2 Assay for human Enhancer Box (E-box) (AID 2282936). Conditions: HepG2 E-box cis-reporter transcription, actives raise or lower the signal. The method, boiled down:
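HepG2 cells transiently transfected with multiplexed cis-element reporter units sensing endogenous transcription factor activity; 24 h compound exposure. Reporter mRNA measured by RT-PCR, 6-FAM primer extension, HpaI digestion and capillary electrophoresis; bidirectional fit versus DMSO.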

Test [12] is described as follows: ATG_EGR_CIS: Attagene CIS-FACTORIAL HepG2 Assay for human Early Growth Response 1 (EGR1) (AID 2282938). Particulars: HepG2 Attagene CIS-FACTORIAL EGR reporter mRNA; actives raise or lower the signal. In short, it runs like this: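 Multiplexed cis-reporter system in human hepatoma HepG2 cells, transiently transfected. Cells are dosed for 24 h; reporter transcripts are amplified, fluorescently tagged and sized by capillary electrophoresis, with DMSO as negative control.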

Test [13] addresses Hepatocyte nuclear factor 3-beta (Homo sapiens) (UniProt Q9Y261). Briefly: ATG_FoxA2_CIS: Attagene CIS-FACTORIAL HepG2 Assay for human Forkhead box A2 (FOXA2) (AID 2282942). Conditions: HepG2 cis-reporter transcription factor activity, 24 h; actives raise or lower the signal. The method, boiled down:
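Multiplexed cis-element reporter assay in transiently transfected HepG2. Twenty-four hours post-dosing, RNA was reverse-transcribed, amplified, FAM-labelled, HpaI-digested and separated by CE. Activity gain or loss relative to DMSO.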

Test [14] in a line: ATG_GATA_CIS: Attagene CIS-FACTORIAL HepG2 Assay for human GATA Binding Protein (AID 2282944). Conditions: HepG2 GATA cis-element reporter, Attagene multiplex mRNA; actives raise or lower the signal. The method, boiled down: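 HepG2 cells transiently transfected with multiplexed cis-element reporter units reflecting endogenous transcription factor activity; reporter mRNA measured after 24 h dosing by RT-PCR, 6-FAM labeling, HpaI digestion and capillary electrophoresis. Bidirectional fitting versus DMSO baseline.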

Test [15] is described as follows: ATG_GLI_CIS: Attagene CIS-FACTORIAL HepG2 Assay for human Zinc Finger Protein GLI1 (AID 2282945). Conditions: HepG2, Attagene cis-factorial reporter mRNA, GLI element; actives raise or lower the signal. The method, boiled down:
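HepG2 cells transiently transfected with cis-promoter multiplexed reporter units report endogenous transcription factor activity. After 24 h chemical exposure, reporter mRNA was quantified by RT-PCR, 6-FAM labelling, HpaI digestion and capillary electrophoresis, with bidirectional fitting against DMSO.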

Test [16] concerns the target Bile acid receptor (Homo sapiens) (UniProt Q96RI1). Briefly: ATG_IR1_CIS: Attagene CIS-FACTORIAL HepG2 Assay for human Nuclear Receptor Subfamily 1 Group H Member 4 (NR1H4), IR1 submotif (AID 2282946). Particulars: IR1 reporter transcription, actives raise or lower the signal. The method, boiled down:
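Transient MRTU transfection, HepG2; 24 h dosing; RNA → RT-PCR → 6-FAM primer extension → HpaI digest → capillary electrophoresis fluorescence. Gain/loss of signal fitted relative to DMSO.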

Test [17] is described as follows: ATG_M_19_CIS: Attagene CIS-FACTORIAL HepG2 Assay for M19 Transcription Factor (Internal Marker) (AID 2282939). Conditions: HepG2 Attagene CIS-FACTORIAL M19 internal marker reporter; actives raise or lower the signal. In short, it runs like this:
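HepG2 cells transiently transfected with cis-regulated multiple reporter transcription units were dosed for 24 h; reporter mRNA was quantified by RT-PCR, 6-FAM primer-extension labelling, HpaI digestion and capillary electrophoresis, with bidirectional fitting against DMSO baseline.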

Test [18] is described as follows: ATG_Ets_CIS: Attagene CIS-FACTORIAL HepG2 Assay for human Erythroblast Transformation Specific (ETS) (AID 2282941). Conditions: HepG2 ETS cis-reporter transcription, actives raise or lower the signal. The method, boiled down:
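HepG2 cells transfected with multiple cis-regulated reporter units measuring endogenous ETS-driven transcription, 24 h after dosing. Reporter mRNA quantified by RT-PCR with capillary electrophoresis; bidirectional fit relative to DMSO.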

The nature of test [19]: ATG_M_61_CIS: Attagene CIS-FACTORIAL HepG2 Assay for M61 Transcription Factor (Internal Marker) (AID 2282937). Conditions: HepG2 Attagene CIS-FACTORIAL M61 internal marker reporter; actives raise or lower the signal. The method, boiled down:
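Multiplexed reporter mRNA assay, HepG2 human hepatoma cells, 24 h treatment. Signal: FAM-labelled, HpaI-digested RT-PCR fragments by CE. Fit: bidirectional, baseline DMSO.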

The nature of test [20]: ATG_FoxO_CIS: Attagene CIS-FACTORIAL HepG2 Assay for human Forkhead box O (FoxO) (AID 2282943). Conditions: HepG2 Attagene cis-reporter, FoxO element, mRNA; actives raise or lower the signal. In short, it runs like this:
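HepG2 cells transiently transfected with cis-promoter-driven multiple reporter transcription units; 24 h after chemical dosing, reporter mRNA quantified by RT-PCR, fluorescent primer extension, HpaI digestion and capillary electrophoresis. Bidirectional fitting versus DMSO baseline.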

The values that follow come from PubChem BioAssay (EPA / NIEHS).

SMILES strings stand for the structures. Active and inactive are the calls of the source. How the source made its calls: active means hit-call score of the fitted dose curve at least 0.9, where 1 is the maximum; inactive means score below 0.9.

Usually AC50 stands for the concentration giving half of the maximal activity seen.

Transcription factor E2F1 (Homo sapiens), sequence (Q01094 whole entry, looked up): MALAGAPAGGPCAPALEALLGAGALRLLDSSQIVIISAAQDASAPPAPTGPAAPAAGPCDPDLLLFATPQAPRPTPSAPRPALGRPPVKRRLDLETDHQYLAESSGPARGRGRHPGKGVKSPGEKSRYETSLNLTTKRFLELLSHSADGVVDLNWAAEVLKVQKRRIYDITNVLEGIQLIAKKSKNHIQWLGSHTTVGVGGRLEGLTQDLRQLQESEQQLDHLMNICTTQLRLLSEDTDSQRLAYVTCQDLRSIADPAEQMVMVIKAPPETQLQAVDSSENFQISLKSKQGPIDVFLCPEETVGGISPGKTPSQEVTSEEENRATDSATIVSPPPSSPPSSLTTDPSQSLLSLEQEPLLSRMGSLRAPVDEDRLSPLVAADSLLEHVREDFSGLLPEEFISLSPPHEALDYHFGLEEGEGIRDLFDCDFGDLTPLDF
CCAAT/enhancer-binding protein beta (Homo sapiens), sequence (P17676 whole entry, looked up): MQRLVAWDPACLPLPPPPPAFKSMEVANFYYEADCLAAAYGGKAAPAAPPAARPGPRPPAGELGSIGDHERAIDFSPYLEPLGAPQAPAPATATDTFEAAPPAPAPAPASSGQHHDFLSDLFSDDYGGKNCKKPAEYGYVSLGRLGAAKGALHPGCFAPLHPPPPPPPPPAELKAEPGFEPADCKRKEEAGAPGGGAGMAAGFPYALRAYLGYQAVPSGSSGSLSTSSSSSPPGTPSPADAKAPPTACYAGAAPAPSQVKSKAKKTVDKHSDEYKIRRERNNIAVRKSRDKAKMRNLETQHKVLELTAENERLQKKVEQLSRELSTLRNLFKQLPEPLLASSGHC
Aryl hydrocarbon receptor (Homo sapiens), sequence (P35869 whole entry, looked up): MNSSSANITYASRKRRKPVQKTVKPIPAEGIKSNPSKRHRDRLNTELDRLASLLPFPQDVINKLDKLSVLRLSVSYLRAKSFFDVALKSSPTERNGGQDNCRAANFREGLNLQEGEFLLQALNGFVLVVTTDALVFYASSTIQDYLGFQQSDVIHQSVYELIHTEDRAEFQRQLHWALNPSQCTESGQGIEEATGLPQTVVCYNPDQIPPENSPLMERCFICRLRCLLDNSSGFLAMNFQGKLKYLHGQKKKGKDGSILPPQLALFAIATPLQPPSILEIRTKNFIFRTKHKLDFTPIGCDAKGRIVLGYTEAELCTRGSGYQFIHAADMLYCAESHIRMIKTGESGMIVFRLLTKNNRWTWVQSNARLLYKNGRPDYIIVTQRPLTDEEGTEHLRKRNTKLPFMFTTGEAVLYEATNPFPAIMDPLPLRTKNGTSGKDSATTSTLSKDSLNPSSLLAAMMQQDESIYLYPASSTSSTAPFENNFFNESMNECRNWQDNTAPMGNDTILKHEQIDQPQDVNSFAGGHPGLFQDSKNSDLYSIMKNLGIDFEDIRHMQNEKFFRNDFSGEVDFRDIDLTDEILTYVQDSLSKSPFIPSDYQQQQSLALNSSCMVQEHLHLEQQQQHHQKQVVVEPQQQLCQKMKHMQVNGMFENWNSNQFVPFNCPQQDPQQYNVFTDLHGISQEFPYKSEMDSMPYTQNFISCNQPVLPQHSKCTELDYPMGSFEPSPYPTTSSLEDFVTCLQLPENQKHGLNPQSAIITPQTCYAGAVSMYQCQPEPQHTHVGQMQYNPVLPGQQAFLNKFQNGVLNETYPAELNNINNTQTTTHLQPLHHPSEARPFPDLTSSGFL
Retinoic acid receptor alpha (Homo sapiens), sequence (P10276 whole entry, looked up): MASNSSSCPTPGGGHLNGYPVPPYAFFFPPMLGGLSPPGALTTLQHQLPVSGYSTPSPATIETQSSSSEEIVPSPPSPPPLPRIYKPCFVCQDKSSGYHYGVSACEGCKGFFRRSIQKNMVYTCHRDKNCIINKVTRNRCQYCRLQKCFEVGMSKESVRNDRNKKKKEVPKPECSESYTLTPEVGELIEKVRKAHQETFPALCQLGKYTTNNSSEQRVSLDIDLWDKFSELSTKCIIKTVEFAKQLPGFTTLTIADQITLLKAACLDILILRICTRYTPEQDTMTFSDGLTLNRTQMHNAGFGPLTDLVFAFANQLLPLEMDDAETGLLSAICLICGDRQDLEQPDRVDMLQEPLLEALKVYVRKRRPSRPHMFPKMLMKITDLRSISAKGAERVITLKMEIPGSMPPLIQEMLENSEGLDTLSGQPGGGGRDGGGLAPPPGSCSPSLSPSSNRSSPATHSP
Bile acid receptor (Homo sapiens), sequence (Q96RI1 whole entry, looked up): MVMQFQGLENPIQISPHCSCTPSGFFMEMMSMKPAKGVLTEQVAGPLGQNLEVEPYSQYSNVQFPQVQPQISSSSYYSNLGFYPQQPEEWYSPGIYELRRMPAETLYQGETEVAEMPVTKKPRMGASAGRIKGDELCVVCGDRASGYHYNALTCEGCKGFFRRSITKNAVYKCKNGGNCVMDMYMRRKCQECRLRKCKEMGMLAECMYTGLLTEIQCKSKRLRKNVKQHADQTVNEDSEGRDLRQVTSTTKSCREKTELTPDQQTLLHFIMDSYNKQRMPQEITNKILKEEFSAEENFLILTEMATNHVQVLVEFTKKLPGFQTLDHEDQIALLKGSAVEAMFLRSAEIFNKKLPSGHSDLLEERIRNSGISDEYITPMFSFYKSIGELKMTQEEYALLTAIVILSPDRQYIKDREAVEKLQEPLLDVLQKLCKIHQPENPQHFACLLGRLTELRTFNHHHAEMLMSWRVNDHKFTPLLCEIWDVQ
Hepatocyte nuclear factor 3-beta (Homo sapiens), sequence (Q9Y261 whole entry, looked up): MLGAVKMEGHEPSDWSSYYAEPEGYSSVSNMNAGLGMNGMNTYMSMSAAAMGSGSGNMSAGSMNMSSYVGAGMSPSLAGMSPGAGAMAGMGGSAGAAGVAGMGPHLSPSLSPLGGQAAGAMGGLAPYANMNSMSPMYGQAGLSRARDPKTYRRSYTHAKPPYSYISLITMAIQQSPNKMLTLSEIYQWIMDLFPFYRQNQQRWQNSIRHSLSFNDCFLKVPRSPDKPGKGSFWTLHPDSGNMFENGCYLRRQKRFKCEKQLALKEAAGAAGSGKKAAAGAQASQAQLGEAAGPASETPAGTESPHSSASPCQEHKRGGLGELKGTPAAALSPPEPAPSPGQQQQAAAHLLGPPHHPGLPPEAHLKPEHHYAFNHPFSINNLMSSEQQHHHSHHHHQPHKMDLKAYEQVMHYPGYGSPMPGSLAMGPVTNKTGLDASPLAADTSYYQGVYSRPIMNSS

Regarding `O=C(CC(=O)c1ccccc1)c1ccccc1`, the AC50 in [1] was 51.1 µM (active); in test [2], 70.4 µM (active); in test [3], 47.2 µM (active); in [5], 25.9 µM (active); in test [6], 80.1 µM (active); in test [9] it was 62.5 µM (active). The AC50 is 42.5 µM (active) in test [11], 100 µM (active) in test [12], 171 µM (active) in [14] and 157 µM (active) in test [15]. Further, the compound was called inactive in [4], in [7], in [8], in [10], in test [13] and in [16].

As to `ON=C1CCCCC1`, the result in test [1], in test [2], in [3], in test [4], in test [5] and in [6] was inactive. Moreover, the result in test [7], in test [8], in [9], in test [10], in test [11] and in [12] was inactive. Besides, the result in [17], in [18], in [13], in [14] and in [15] was inactive.

`OCC(O)c1ccccc1` (stereo unspecified): the call in [1], in test [2], in test [3], in [4], in test [5] and in test [6] was inactive. In addition, the result in [7], in [8], in test [9], in test [10], in [19] and in test [12] was inactive. Also, the call in test [17], in test [18], in test [13], in test [20] and in test [15] was inactive.

Regarding `Cc1cc(S(=O)(=O)O)ccc1N=Nc1c(O)ccc2ccccc12`, the outcome in test [1], in test [2], in test [3], in [4], in test [6] and in test [7] was inactive. The compound was classed as inactive in test [8], in test [9], in test [10], in test [11], in test [17] and in test [18]. Further, the call in test [13], in test [20], in [14], in test [15] and in [16] was inactive. Moreover, the AC50 in test [5] was 2.32 µM (active).

Turning to `CCCCC(CC)(CO)CO`, the call in [1], in [2], in [3], in test [4], in test [5] and in [6] was inactive. In addition, the outcome in [7], in test [8], in test [10], in [11], in test [19] and in [12] was inactive. Besides, the outcome in test [17], in [18], in test [13], in [14], in test [15] and in test [16] was inactive.
